{"source": "PubChem BioAssay AID493215", "about": "(National Center for Advancing Translational Sciences (NCATS), 2011)", "note": "Results filed as inconclusive are left out. Calls of active or inactive are those of the source. Calls follow the shape of the dose curve; as a rule, active = well fitted inhibition curve with a large enough effect; inconclusive = small, poorly fitted or top-dose-only effect; inactive = flat fitted curve, though single readings scatter.", "data": [{"target": "Cruzipain (Trypanosoma cruzi) (UniProt P25779)", "sequence (P25779 123-467 limits assumed)": "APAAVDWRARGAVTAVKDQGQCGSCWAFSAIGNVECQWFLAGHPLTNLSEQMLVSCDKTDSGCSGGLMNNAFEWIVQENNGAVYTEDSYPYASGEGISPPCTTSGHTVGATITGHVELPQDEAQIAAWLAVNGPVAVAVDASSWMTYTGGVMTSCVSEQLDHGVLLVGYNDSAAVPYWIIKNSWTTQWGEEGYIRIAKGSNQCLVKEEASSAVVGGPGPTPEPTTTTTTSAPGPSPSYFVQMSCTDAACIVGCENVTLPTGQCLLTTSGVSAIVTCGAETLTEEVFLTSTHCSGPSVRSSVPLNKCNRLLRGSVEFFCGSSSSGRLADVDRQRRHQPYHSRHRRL", "assay": "Inhibitors of Cruzain: Benzimidazole Series - Round 1", "details": "purified cruzain, Z-FR-AMC fluorogenic cleavage; series mostly up to 57.1 µM; activity change, negative = inhibition: at the top concentration", "method": "Cruzain is a cysteine protease from the tropical parasite Trypanosoma cruzi. This assay protocol is for an initial exploratory first round of benzimidazole-based inhibitors. Cruzain was assayed by the use of fluorogenic coumarin-based substrate Z-FR-AMC: proteolytic cleavage releases AMC, whose fluorescence is measured at 360 nm excitation and 450 nm emission. Purified cruzain was supplied by the labs of Prof. James McKerrow and Brian Shoichet, UC San Francisco. This assay had 0.01% Triton X-100 concentration.\nSee following references for additional details:\nAssay Provider: Shoichet, Brian; University of California, San Fancisco\nScreening Center PI: Austin, C.P.\nScreening Center: NIH Chemical Genomics Center [NCGC]\nBuffer: 100 mM Sodium Acetate, pH 5.5, 5 mM DTT, Triton X-100 concentration: 0.01%.\nBuffer in columns 3 and 4 as negative control (no enzyme).\nSubstrate solution: 2 uM final concentration of Z-FR-AMC (catalog number I-1160, Bachem) dispensed throughout the plate.\nEnzyme: 1.5 nM Cruzain final concentration in columns 1, 2, 5-48. Column 1 is neutral (100% activity). Column 2 contained titration of covalent inhibitor K11777, starting concentration 1 mM, then 1:2 dilution in duplicate).\nThree uL of enzyme or buffer were dispensed to 1536-well Greiner black solid bottom plates. Compounds and controls (23 nL) were transferred via Kalypsys PinTool. The plates were incubated for 15 min at room temperature, and then 1 uL of substrate solution was added to start the reaction. The plates were immediately transferred to and read 4 times every 30 seconds for 2 min on ViewLux High-throughput CCD imager (Perkin-Elmer) using 360 nm excitation and 450 nm emission fluorescence protocol. The fluorescence intensity difference between the third and the first time points (time lapse of 60 seconds) was used to compute reaction progress.", "values": [{"smiles": "Cc1ccc(C)c(OCCn2c(CCNC(=O)COc3ccc(F)cc3)nc3ccccc32)c1", "Potency": "9.13 µM (active)"}, {"smiles": "CC(C)(C)OC(=O)Cc1nnc(-c2nc3ccccc3[nH]2)o1", "activity change, negative = inhibition": "-0.371% (inactive)"}, {"smiles": "CC(C)(C)OC(=O)NCC(=O)NNC(=O)c1nc2ccccc2[nH]1", "activity change, negative = inhibition": "2.49% (inactive)"}, {"smiles": "O=C(NCc1nnc(-c2nc3ccccc3[nH]2)o1)C1CCCCC1", "activity change, negative = inhibition": "10.7% (inactive)"}, {"smiles": "O=C(Cc1nnc(-c2nc3ccccc3[nH]2)o1)Nc1cc(C(F)(F)F)ccc1Cl", "activity change, negative = inhibition": "4.58% (inactive)"}, {"smiles": "O=C(COc1ccccc1Br)NCCc1nc2ccccc2[nH]1", "Potency": "3.63 µM (active)"}, {"smiles": "CC(C)(C)OC(=O)NCc1nnc(-c2nc3ccccc3[nH]2)o1", "activity change, negative = inhibition": "-4.26% (inactive)"}, {"smiles": "Cc1ccc(C)c(OCCn2c(CCNC(=O)C3CCCCC3)nc3ccccc32)c1", "Potency": "1.62 µM (active)"}, {"smiles": "O=C(NNC(=O)c1nc2ccccc2[nH]1)OCc1ccccc1", "activity change, negative = inhibition": "-7.65% (inactive)"}, {"smiles": "O=C(NCCc1nc2ccccc2n1CCO)C1CCCCC1", "Potency": "6.46 µM (active)"}, {"smiles": "O=C(COc1ccc(F)cc1)NCCc1nc2ccccc2[nH]1", "Potency": "4.08 µM (active)"}]}]}
